According to the supplement of paper PMC6555819:

Columns and labels:
Experiment in all cases: PBM binding z-score (relative to random genomic background probes); higher = stronger binding; sequences stand for … in GC…GCGATTGACAGCGTAGAATGAAGG
[1] = tested on: FXR:RXRa (NR concentration 270 nM, RXRa partner concentration 90 nM)
Procedure, shortened: (§1)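 The probes on custom Agilent 4×180K protein-binding microarrays were double-stranded, with 34-nt variable regions bearing direct-repeat seeds, single-nucleotide variants, half-site ablations and random human genomic background sequences. Incubation lasted 1 h with ligand-free nuclear receptor dimers in PBS pH 7.4, 2% milk, 0.02% Triton X-100, 1 mM DTT, 0.2 mg/mL BSA and 0.4 mg/ml salmon testes DNA. Antibodies against each partner (one per run) detected bound dimers, and fluorescence scans were regression-normalized. Binding z-scores take the random background probes as reference.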

[2] = tested on: LXRa:RXRa (NR concentration 270 nM, RXRa partner concentration 90 nM)
Procedure, shortened: as §1

[3] = tested on: LXRa homodimer (NR concentration 270 nM)
Procedure, shortened: as §1

[4] = tested on: LXRb:RXRa (NR concentration 270 nM, RXRa partner concentration 90 nM)
Procedure, shortened: as §1

[5] = tested on: LXRb homodimer (NR concentration 270 nM)
Procedure, shortened: as §1

[6] = tested on: PPARa:RXRa (NR concentration 270 nM, RXRa partner concentration 90 nM)
Procedure, shortened: as §1

[7] = tested on: PPARg:RXRa (NR concentration 180 nM, RXRa partner concentration 90 nM)
Procedure, shortened: as §1

[8] = tested on: PPARg:RXRa 270nM:90nM, anti-RXR (NR concentration 270 nM, RXRa partner concentration 90 nM)
Procedure, shortened: as §1

[9] = tested on: PPARg:RXRa 30nM:10nM, anti-RXR (NR concentration 30 nM, RXRa partner concentration 10 nM)
Procedure, shortened: as §1

[10] = tested on: PPARg:RXRa 90nM:30nM, anti-RXR (NR concentration 90 nM, RXRa partner concentration 30 nM)
Procedure, shortened: as §1

[11] = tested on: PPARg:RXRa DBDmut IVT, anti-RXR (DBD mutation: RXRa K156A/R161A, NR concentration 270 nM, RXRa partner concentration 90 nM)
Procedure, shortened: as §1

[12] = tested on: PPARg:RXRa IVT, anti-PPARg (NR concentration 270 nM, RXRa partner concentration 90 nM)
Procedure, shortened: as §1

[13] = tested on: PPARg DBDmut:RXRa IVT, anti-PPARg (DBD mutation: PPARg1 K132A/R137A, NR concentration 270 nM, RXRa partner concentration 90 nM)
Procedure, shortened: as §1

[14] = tested on: PPARg DBDmut IVT, anti-PPARg (DBD mutation: PPARg1 K132A/R137A, NR concentration 270 nM)
Procedure, shortened: as §1

[15] = tested on: PPARg homodimer (NR concentration 180 nM)
Procedure, shortened: as §1

[16] = tested on: PXR:RXRa (NR concentration 270 nM, RXRa partner concentration 90 nM)
Procedure, shortened: as §1

[17] = tested on: PXR homodimer (NR concentration 270 nM)
Procedure, shortened: as §1

[18] = tested on: RARa:RXR (NR concentration 270 nM, RXRa partner concentration 90 nM)
Procedure, shortened: as §1

[19] = tested on: RARa homodimer (NR concentration 270 nM)
Procedure, shortened: as §1

[20] = tested on: RARb:RXRa (NR concentration 270 nM, RXRa partner concentration 90 nM)
Procedure, shortened: as §1

| Sequence | PBM binding z-score [1] | PBM binding z-score [2] | PBM binding z-score [3] | PBM binding z-score [4] | PBM binding z-score [5] | PBM binding z-score [6] | PBM binding z-score [7] | PBM binding z-score [8] | PBM binding z-score [9] | PBM binding z-score [10] | PBM binding z-score [11] | PBM binding z-score [12] | PBM binding z-score [13] | PBM binding z-score [14] | PBM binding z-score [15] | PBM binding z-score [16] | PBM binding z-score [17] | PBM binding z-score [18] | PBM binding z-score [19] | PBM binding z-score [20] |
| --- | --- | --- | --- | --- | --- | --- | --- | --- | --- | --- | --- | --- | --- | --- | --- | --- | --- | --- | --- | --- |
| CGAACGAGGACATGAGTTGATAGCAAATGCCGAT | 0.0885 | -0.189 | -0.104 | -0.698 | -0.657 | -0.417 | 0.982 | 0.127 | 0.435 | 0.242 | 0.314 | 0.0195 | 0.334 | -0.107 | 0.0836 | -0.249 | 0.0683 | -0.232 | 0.565 | 0.496 |
| ATCGAAATGTCGAGGTGAGTATAGAGAAAGGGAA | 0.0498 | -0.124 | -0.716 | -0.253 | -0.363 | 0.204 | 0.315 | 0.0336 | 0.162 | 0.363 | -0.755 | 0.414 | 0.309 | 0.489 | -0.704 | -0.204 | -0.513 | 0.129 | -0.696 | 0.538 |
| TAGCCTAGGTCATTGGGCCAGAATAGTACGCATC | 4.53 | 3.53 | 0.524 | 2.31 | 0.302 | 4.07 | 3.79 | 3.88 | 1.11 | 2.46 | 2.63 | 3.68 | -0.385 | -0.0458 | 1.41 | 1.51 | -0.537 | 2.26 | 0.079 | 3.53 |
| ATCTCTAGGTAACAAGTTGAGTGAAAGAGAGGAC | 0.601 | 0.354 | 0.274 | 0.114 | 0.76 | 0.677 | 1.25 | 1.76 | 0.856 | 1.6 | 3.42 | 2.71 | 1.43 | 1.04 | 0.666 | 0.294 | 0.569 | 0.445 | 1.29 | 0.64 |
| TCCATTAGTTGATTAGGGCAACCGAAACAGCGGA | 0.464 | 0.43 | 0.384 | 0.197 | 0.366 | 0.857 | 0.199 | 2.15 | 3.94 | 2.76 | 2.08 | 1.28 | 0.323 | 0.941 | 0.749 | 0.562 | 0.0879 | 0.689 | 0.398 | 1 |
| TATTGTAGATCAGCAGGTTAAGAAAGCTGGCCAA | -0.221 | -0.214 | -0.56 | -0.0553 | -0.105 | 0.342 | -0.269 | 0.483 | -0.249 | 0.429 | -0.472 | 0.909 | 0.264 | -0.14 | -0.31 | -0.184 | -0.219 | -0.00412 | -0.421 | -0.104 |
| CCTACTGGGCCATTCAGGGGTCATTGATCATATG | 3.39 | 3.59 | 3.43 | 4.16 | -0.118 | 4.49 | 2.95 | 3.73 | 1.27 | 2.64 | 3.55 | 4.44 | -0.679 | -0.364 | 2.13 | 5.18 | 1.05 | 5.59 | 0.603 | 3.03 |
| TGAATGAGGTTAAACATCAGGGAACGTGGCGTCG | 3.51 | 2.57 | -0.0319 | 1.69 | -0.0141 | 3.88 | 2.33 | 2.74 | 1.06 | 1.93 | 2.85 | 2.57 | 1.51 | 0.325 | 0.272 | 1.7 | -0.296 | 2.29 | 0.112 | 2.13 |
| ACAAACAGGTGATGAAGGTAACTCAGGCTATCAT | 0.258 | 0.355 | 0.00497 | 0.22 | 0.327 | 0.415 | 0.866 | 0.462 | 0.363 | 0.0404 | 1.05 | 1.01 | 0.711 | 0.584 | 0.773 | 0.14 | 0.394 | 0.713 | 0.803 | 0.582 |
| CGTCAAAGTTCGAGGTAACGTAACAGAAAGCAGC | 1.32 | 1.25 | 0.0429 | 0.91 | -0.403 | 1.74 | 1.36 | 1.98 | 0.481 | 1.36 | 0.256 | 0.878 | -1.11 | 0.105 | 1.18 | 1.28 | 0.589 | 1.39 | 0.233 | 2.73 |
| GCTACTAGGTCAGGTTGGTCAGCTAACGGGTACG | 1.47 | 0.811 | 0.0315 | 0.809 | 0.129 | 2.66 | 4.12 | 3.52 | 0.868 | 3.19 | 7.04 | 6.37 | 0.412 | 0.27 | 1.12 | 0.422 | -0.0861 | 0.74 | 0.258 | 3.26 |
| CAGAGTAGGTTATGGGGCATTCAGGCAACGGTGA | 0.558 | 0.666 | 0.0454 | 0.833 | -0.04 | 2.78 | 4.39 | 5.4 | 3.13 | 5.42 | 3.95 | 4.66 | 1.11 | 0.548 | 1.69 | 0.233 | 0.246 | 0.549 | 0.726 | 1.23 |
| GCTTATGGGTCAAAGGTTATAGCATGAATAGAAT | 6.45 | 5.27 | 0.469 | 5.46 | 0.477 | 6.76 | 11.9 | 10.1 | 10.2 | 11 | 7.1 | 7.2 | 2.03 | 2.31 | 2.17 | 5.71 | 0.209 | 7.4 | 1.13 | 4.41 |
| CTCGAAAGATCGGTTGAGGTGAGTATACGGATAA | 0.238 | -0.622 | -0.531 | -0.146 | -0.43 | 0.0167 | -0.0366 | -0.226 | -0.244 | -0.262 | -0.303 | 0.165 | 0.37 | 0.142 | -0.353 | -0.0362 | -0.0981 | 0.657 | -0.222 | 0.00694 |
